According to PMC7819943, “Rice protein-binding microarrays: a tool to detect cis-acting elements near promoter regions in rice”:
The full ranking holds about 35,000 sequences; the median of “fluorescence intensity (a.u.)” is about 10,000, and the highest 2% start at about 52,000. This excerpt belongs to a sample that is enriched for the highest values.

target: T1, OsWOX13 (Oryza sativa, UniProt Q5QMM3 1-267); assay: protein-binding microarray (RPBM); PBS, 2% BSA, 51.3 ng/ul salmon testes DNA, 50 uM zinc acetate, 200 nM TF, 25 C, 1 h; high values mean tight binding; details: protein: recombinant; tags: N-terminal polyhistidine and DsRed monomer fusion (pET32a); label: CyDye5-dUTP incorporated in the synthesized complementary strand; 3' TTTTT single-stranded linker to array surface; dsDNA, one strand shown
T1 sequence: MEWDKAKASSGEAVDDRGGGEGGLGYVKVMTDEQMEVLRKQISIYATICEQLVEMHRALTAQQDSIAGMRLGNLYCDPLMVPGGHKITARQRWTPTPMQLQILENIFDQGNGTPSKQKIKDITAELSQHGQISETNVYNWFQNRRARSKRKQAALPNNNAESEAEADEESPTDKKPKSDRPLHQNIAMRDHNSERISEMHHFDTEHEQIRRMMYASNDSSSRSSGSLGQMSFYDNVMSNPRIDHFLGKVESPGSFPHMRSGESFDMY
Summary of the method: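 Per-feature fluorescence intensity (arbitrary units), read on an Axon 4000B scanner, is the binding signal. Transcription factors carrying an N-terminal polyhistidine tag and DsRed fusion were expressed in E. coli BL21-CodonPlus and purified on Ni–NTA. A custom Agilent array, made double-stranded by primer extension with Cy5-dUTP and blocked with 2% BSA, was incubated with 200 nM protein in PBS, 2% BSA, salmon testes DNA and 50 µM zinc acetate at 25 °C for 1 h and then washed.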

Row | Sequence | binding signal
1 | CAGTGGATGATTAATATTGATTAATTATTATAATTGTTTTCGGAGTCACCTAGTGCAG | 39500 fluorescence intensity (a.u.)
2 | ACGGGGTTGCGGTAATTTTAATTGGGCCGAAATGTGATTCCGGAGTCACCTAGTGCAG | 4130 fluorescence intensity (a.u.)
3 | CCTTCGATTATTGGCACGGATTGTTTATCCAGGTAAGACTCGGAGTCACCTAGTGCAG | 13300 fluorescence intensity (a.u.)
4 | ATTGATGATTGAAATTTGCTGTGCAAATCGAGAACTGAAGCGGAGTCACCTAGTGCAG | 53500 fluorescence intensity (a.u.)
5 | CTAACTCAATGATTAAAATCTCGCCAGATCCCTCCTGCGTCGGAGTCACCTAGTGCAG | 16700 fluorescence intensity (a.u.)
6 | GGATGTCATGATAATTGACTTATGACAATGTGATTATTTCCGGAGTCACCTAGTGCAG | 19700 fluorescence intensity (a.u.)
7 | ACGTAATTATAATTTATTTTATTATGAGTTGTTTTATCACCGGAGTCACCTAGTGCAG | 37000 fluorescence intensity (a.u.)
8 | CATGATAGATCAGGCAGAGAGCAGATCAGAGCAAGCATGTCGGAGTCACCTAGTGCAG | 11800 fluorescence intensity (a.u.)
9 | TGATGATTTAACTGTGTTGCATGAATTCATTCCTATTTGACGGAGTCACCTAGTGCAG | 29500 fluorescence intensity (a.u.)
10 | ATGATTGACAAGATGAATCAGCACGCTGTTGGAAAAGGGACGGAGTCACCTAGTGCAG | 55400 fluorescence intensity (a.u.)
11 | GCCTGCATTCATTTCCCTAATCAATCGGCTCGGATAATGTCGGAGTCACCTAGTGCAG | 4450 fluorescence intensity (a.u.)
12 | GGAAATATGTTAATTAAAATAATGCAACCCTAATCAGCAACGGAGTCACCTAGTGCAG | 10500 fluorescence intensity (a.u.)
13 | GATAATGGCCCTTAAATTGATTGCAACTCACGGTGATACACGGAGTCACCTAGTGCAG | 44800 fluorescence intensity (a.u.)
14 | GGTCGCCGGATCGCGGGAGGGAGGGAGGGAGGGAGGGAGGCGGAGTCACCTAGTGCAG | 7230 fluorescence intensity (a.u.)
15 | TATGTAATTATTATTTATTTTATTGTGATTTGATTCATCACGGAGTCACCTAGTGCAG | 31400 fluorescence intensity (a.u.)
16 | GATGTGATTGAAAGTTTGTGTGTGTATGACAGTTTGATGTCGGAGTCACCTAGTGCAG | 61700 fluorescence intensity (a.u.)
17 | ATGTACTTAATTCAATTTGTCAAAAGAATTATGTATCCCTCGGAGTCACCTAGTGCAG | 3990 fluorescence intensity (a.u.)
18 | ACCGTAACCTGATTGATAATTTACTGATTTACTCATTGTTCGGAGTCACCTAGTGCAG | 64700 fluorescence intensity (a.u.)
19 | TGCTGTAATTACTTTTCTGTAATTTGGATTAATCCTTCGCCGGAGTCACCTAGTGCAG | 40800 fluorescence intensity (a.u.)
20 | AAACCATTGCAAATTAACTCTCCAAATGGTTTCAGAGACGCGGAGTCACCTAGTGCAG | 4040 fluorescence intensity (a.u.)
21 | GAGGGCAAGGCCCAGGGAAGCATATCTTGATAGTCGATATCGGAGTCACCTAGTGCAG | 65500 fluorescence intensity (a.u.)
22 | TTATCGAACATACTAATTGACTCTCAGGGAGTCAAGGATCCGGAGTCACCTAGTGCAG | 7680 fluorescence intensity (a.u.)

Row | Sequence | binding signal
23 | GTATTAATCACATTTCATTTCAACTTTTGATTCTGATATGCGGAGTCACCTAGTGCAG | 5200 fluorescence intensity (a.u.)
24 | TAGAATTGATGATACTAGCTATAACTTCCGAGTGAGCACACGGAGTCACCTAGTGCAG | 16900 fluorescence intensity (a.u.)
25 | ATTTACCGCAACTGTAATTGAGATGGTTTTGAGATTTCATCGGAGTCACCTAGTGCAG | 6850 fluorescence intensity (a.u.)
26 | GCTGCTCGGATTTGATTGATTGATTGATTGGCGGGTGGTCCGGAGTCACCTAGTGCAG | 64500 fluorescence intensity (a.u.)
27 | TCTAATTATTTGATATTAGTTATTTTCCTTAACATTCGTGCGGAGTCACCTAGTGCAG | 49900 fluorescence intensity (a.u.)
28 | TGACCTAATTAATTATTTAACTAATAATAATTAGTGATTACGGAGTCACCTAGTGCAG | 44500 fluorescence intensity (a.u.)
29 | AAGATTGGATTCGCTGCAATACCATCACTAAACTCGGCTTCGGAGTCACCTAGTGCAG | 12800 fluorescence intensity (a.u.)
30 | ATAACGAACGGATGAGATTGATCGCTACAATACTCTAGAGCGGAGTCACCTAGTGCAG | 4050 fluorescence intensity (a.u.)
31 | GTGGCTGTGATTGTGTGATTGTGTACCTGTTTGTAGTGAACGGAGTCACCTAGTGCAG | 20500 fluorescence intensity (a.u.)
32 | CAAATTTATAATAATTAAAATTTAATTAATTATGTGTTAACGGAGTCACCTAGTGCAG | 57700 fluorescence intensity (a.u.)
33 | AAGCCAATTAAACAACCAGATACTCAAGTTATAACATAATCGGAGTCACCTAGTGCAG | 3700 fluorescence intensity (a.u.)
34 | TGCTAGTTAAATTGGGATAAAATAATGGGCCCATTTATTTCGGAGTCACCTAGTGCAG | 4520 fluorescence intensity (a.u.)
35 | CGTGGTCTCTAATTTGTTTTGTTCGTTCTCCTTTCTTGTTCGGAGTCACCTAGTGCAG | 4660 fluorescence intensity (a.u.)
36 | TGTTGATTATAATTAAACACAACAAACAGACTCGAAGCAACGGAGTCACCTAGTGCAG | 48200 fluorescence intensity (a.u.)
37 | TAAGGTGCAGATTGATTTGCCATCCCAGAGCAGCAGCTTGCGGAGTCACCTAGTGCAG | 29500 fluorescence intensity (a.u.)
38 | CACCCAATCACAATCCAACCCACGCCATTGCAACCAAATTCGGAGTCACCTAGTGCAG | 4130 fluorescence intensity (a.u.)
39 | ACACTAAATTATTCTACCCACAAATTAAATAATTGAAATACGGAGTCACCTAGTGCAG | 9290 fluorescence intensity (a.u.)
40 | TGCTGGATTGTATTGATGTGTGTGCTTACCTAGTATAAATCGGAGTCACCTAGTGCAG | 3580 fluorescence intensity (a.u.)
41 | ATTTTAATTTTAATTATTAATACTCCATTAGCATTTAGTTCGGAGTCACCTAGTGCAG | 18200 fluorescence intensity (a.u.)
42 | TGATAATAATCTGTTCAATAATTTATCTTAAACAGGGCCTCGGAGTCACCTAGTGCAG | 11200 fluorescence intensity (a.u.)
43 | AATTTCTTGTTCAATCATTTCATATATATATACATGTAGGCGGAGTCACCTAGTGCAG | 6120 fluorescence intensity (a.u.)
44 | AGGAATCGGAATTGATTTCATGCACTGATCGATCCATCCACGGAGTCACCTAGTGCAG | 7970 fluorescence intensity (a.u.)
